Results from PubChem BioAssay.
Unmarked numbers belong to inactive results. A call without a number means that no potency is given here. For some assays here: Potency and affinity values are given separately. Active and inactive are the calls of the source. Unless noted, no rule for the calls is given here.

How the values were obtained:
[1] = antimalarial activity against Dd2 strain (AID 2302;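 active = growth inhibition above 50% at the single 2 µM test dose, taken to imply half-maximal potency below 2 µM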); settings: P. falciparum Dd2 in RBCs, LDH growth readout, 72 h; at 2 µM; active compounds read high
[2] = HepG2 cytotoxicity, primary screen, cytotoxicity control for P. falciparum antimalarial project, cell-based, ATP luminescence (AID 2303;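 active = inhibition above 50%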); settings: HepG2 viability, 24-48 h, at 10 µM, active compounds read high
[3] = target: L-lactate dehydrogenase (Plasmodium falciparum (isolate CDC / Honduras)) (UniProt Q27743); assay: PfLDH activity inhibition – cell lysate, 3D7 strain, counter-screen for P. falciparum growth inhibition project (AID 2304); settings: P. falciparum 3D7 crude extract, LDH APAD/NBT absorbance; at 2 µM; active compounds read high
[4] = inhibition of 3D7 malaria parasite growth – strain 3D7 (AID 2306); settings: P. falciparum 3D7 erythrocytic growth, LDH absorbance, 72 h; at 2 µM; active compounds read high
[5] = target: Calcium-dependent protein kinase 1 (Plasmodium falciparum (isolate 3D7)) (UniProt P62344); assay: PfCDPK1 kinase inhibitors, biochemical, TCAMS library (AID 1159585; cut-off not given, nearly all actives have IC50 up to about 0.98 µM;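 also: inhibitors leave more ATP so luminescence rises with inhibition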); settings: recombinant PfCDPK1, Kinase-Glo ATP depletion luminescence
[6] = target: Plasmodium falciparum protein kinase 6 (PK6, PF3D7_1337100) (UniProt Q8IDW1); assay: PfPK6 kinase inhibitors, biochemical, TCAMS library (AID 1159586); settings: recombinant PfPK6, Kinase-Glo ATP depletion luminescence
[7] = target: Protein kinase 7 (PK7), Plasmodium falciparum 3D7 (PF3D7_0213400) (UniProt Q7YTF7); assay: inhibition of Plasmodium PK7 catalytic activity – biochemical, TCAMS antimalarial set, Kinase-Glo luminescence (AID 1159587); settings: recombinant PfPK7, Kinase-Glo ATP depletion luminescence
[8] = target: Calcium-dependent protein kinase 4 (Plasmodium falciparum (isolate 3D7)) (UniProt Q8IBS5); assay: PfCDPK4 kinase inhibitors, biochemical, TCAMS library (AID 1159588; cut-off not given, nearly all actives have IC50 up to about 0.91 µM); settings: recombinant PfCDPK4, Kinase-Glo ATP depletion luminescence
Calcium-dependent protein kinase 4 (Plasmodium falciparum (isolate 3D7)), sequence (Q8IBS5 whole entry, looked up): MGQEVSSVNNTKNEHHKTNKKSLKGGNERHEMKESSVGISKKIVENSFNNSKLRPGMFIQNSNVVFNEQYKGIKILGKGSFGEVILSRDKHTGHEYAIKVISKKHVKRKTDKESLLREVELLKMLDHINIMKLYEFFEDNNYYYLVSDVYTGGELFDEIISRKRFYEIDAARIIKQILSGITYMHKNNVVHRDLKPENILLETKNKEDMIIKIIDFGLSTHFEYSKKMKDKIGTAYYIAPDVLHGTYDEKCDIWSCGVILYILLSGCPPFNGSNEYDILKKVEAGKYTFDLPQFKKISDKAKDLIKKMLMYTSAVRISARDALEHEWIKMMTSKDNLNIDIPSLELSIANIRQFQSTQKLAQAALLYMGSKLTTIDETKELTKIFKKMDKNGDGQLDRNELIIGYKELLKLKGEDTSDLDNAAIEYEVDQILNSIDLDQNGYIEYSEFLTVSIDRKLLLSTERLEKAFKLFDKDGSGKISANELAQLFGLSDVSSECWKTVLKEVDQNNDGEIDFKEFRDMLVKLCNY

Calcium-dependent protein kinase 1 (Plasmodium falciparum (isolate 3D7)), sequence (P62344 whole entry, looked up): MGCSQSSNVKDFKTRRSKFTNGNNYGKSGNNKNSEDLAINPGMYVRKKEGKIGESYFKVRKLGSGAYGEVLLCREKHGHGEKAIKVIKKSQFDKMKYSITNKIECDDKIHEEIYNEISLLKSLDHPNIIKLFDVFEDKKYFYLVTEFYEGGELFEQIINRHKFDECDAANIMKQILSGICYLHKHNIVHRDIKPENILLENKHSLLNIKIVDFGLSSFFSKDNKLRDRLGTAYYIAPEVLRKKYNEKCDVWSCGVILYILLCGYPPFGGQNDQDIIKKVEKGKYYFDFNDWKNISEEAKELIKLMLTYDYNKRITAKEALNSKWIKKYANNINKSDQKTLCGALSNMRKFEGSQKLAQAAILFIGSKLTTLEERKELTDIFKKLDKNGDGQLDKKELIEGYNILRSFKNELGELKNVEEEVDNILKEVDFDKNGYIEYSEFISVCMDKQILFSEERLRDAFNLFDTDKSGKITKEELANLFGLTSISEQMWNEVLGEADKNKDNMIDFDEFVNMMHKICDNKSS
L-lactate dehydrogenase (Plasmodium falciparum (isolate CDC / Honduras)), sequence (Q27743 whole entry, looked up): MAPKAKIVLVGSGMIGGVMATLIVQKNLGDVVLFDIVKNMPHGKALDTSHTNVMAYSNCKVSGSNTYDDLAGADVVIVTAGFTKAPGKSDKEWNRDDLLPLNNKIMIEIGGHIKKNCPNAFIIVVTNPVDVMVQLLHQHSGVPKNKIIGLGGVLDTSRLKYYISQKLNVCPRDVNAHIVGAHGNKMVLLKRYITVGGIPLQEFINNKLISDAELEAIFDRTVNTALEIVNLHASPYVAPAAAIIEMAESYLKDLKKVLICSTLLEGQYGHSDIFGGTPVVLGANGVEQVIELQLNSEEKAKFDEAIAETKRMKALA
Protein kinase 7 (PK7), Plasmodium falciparum 3D7 (PF3D7_0213400), sequence (Q7YTF7 1-343): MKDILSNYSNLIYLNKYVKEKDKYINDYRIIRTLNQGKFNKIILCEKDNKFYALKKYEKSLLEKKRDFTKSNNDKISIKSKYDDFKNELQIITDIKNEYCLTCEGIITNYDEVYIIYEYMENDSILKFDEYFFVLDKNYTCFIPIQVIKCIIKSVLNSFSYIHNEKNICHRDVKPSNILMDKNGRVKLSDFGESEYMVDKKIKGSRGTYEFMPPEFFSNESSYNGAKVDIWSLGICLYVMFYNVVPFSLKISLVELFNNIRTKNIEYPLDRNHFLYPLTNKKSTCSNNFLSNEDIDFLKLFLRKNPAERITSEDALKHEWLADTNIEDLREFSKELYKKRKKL
Plasmodium falciparum protein kinase 6 (PK6, PF3D7_1337100), sequence (Q8IDW1 1-305): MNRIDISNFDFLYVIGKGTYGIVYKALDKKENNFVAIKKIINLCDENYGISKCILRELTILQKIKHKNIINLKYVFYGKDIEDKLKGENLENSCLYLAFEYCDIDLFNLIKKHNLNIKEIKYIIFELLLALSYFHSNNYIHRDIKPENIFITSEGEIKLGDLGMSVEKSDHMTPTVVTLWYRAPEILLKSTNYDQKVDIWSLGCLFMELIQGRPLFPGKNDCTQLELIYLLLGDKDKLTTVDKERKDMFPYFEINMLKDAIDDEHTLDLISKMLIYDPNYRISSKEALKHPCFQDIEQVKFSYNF

Row | Compound | growth inhibition [1] | inhibition [2] | inhibition [3] [%] | growth inhibition [4] | outcome [5] | outcome [6] | outcome [7] | outcome [8]
1 | C=CCOC(=O)N1CCC(CNCc2ccc(-c3cccc(-c4nc5c(C)cccc5[nH]4)c3)cc2)C1 (stereo not given) | 99% (active) | 25% | -5 | 102% (active) | inactive | inactive | inactive | inactive
2 | N#Cc1ccc(-c2ccc(C(=O)NCCCCN3CCC(c4nc5ccccc5[nH]4)CC3)cc2)cc1 | 13% | 43% | 4 | 92% (active) | inactive | inactive | inactive | inactive
3 | Cc1ccc2nc(C)cc(NN=Cc3ccccc3[N+](=O)[O-])c2c1 | 100% (active) | 5% | -1 | 102% (active) | inactive | inactive | inactive | inactive
4 | CC[C@H]1CN(CCCn2c3ccccc3c3ccccc32)[C@@H](CC)CN1 | -3% | 69% (active) | -6 | 89% (active) | inactive | inactive | inactive | inactive
5 | C=C[C@]1(C)C[C@@H](OC(=O)c2cncn(COC)c2=O)[C@]2(C)[C@H](C)CC[C@]3(CCC(=O)[C@H]32)[C@@H](C)[C@@H]1O | 7% | -1% | -1 | 96% (active) | inactive | inactive | inactive | inactive
6 | COc1cc(C(=O)N2CCN(C(C)C)CC2)ccc1CN(C)CCCN1CCN(c2cccc(Cl)c2Cl)CC1 | 87% (active) | 56% (active) | 0 | 101% (active) | inactive | inactive | inactive | inactive
7 | CCCN(C(=O)c1ccccc1C)c1nnc(-c2ccccc2C)s1 | 65% (active) | 16% | -7 | 90% (active) | inactive | inactive | inactive | inactive
8 | O=C(CN1CCCC1)Nc1cccc(C(=O)Nc2cccc(C(F)(F)F)c2)c1 | 83% (active) | 9% | 1 | 95% (active) | inactive | inactive | inactive | inactive
9 | Cc1cnc(CN(Cc2ccc(-c3ccc(CNCCc4ccc(S(C)(=O)=O)cc4)cn3)cc2)C(=O)c2nn(-c3ccccc3)nc2C)cn1 | 21% | 11% | 0 | 84% (active) | inactive | inactive | inactive | inactive
10 | CC(C)CNCc1ccc(OCc2cccc(COc3ccc(CNCC(C)C)cc3I)c2)c(I)c1 | 84% (active) | 23% | -4 | 98% (active) | inactive | inactive | inactive | inactive
11 | CCNc1cc(C(=O)N[C@@H](Cc2ccccc2)[C@H](O)CNC(C)CC(C)C)c(F)c(N2CCCCS2(=O)=O)c1 (stereo not given in full) | 66% (active) | 6% | 4 | 95% (active) | inactive | inactive | inactive | inactive
12 | COc1cc(F)c2ncc(Cl)c(C(O)CN3CCC(NC(=O)c4ccc5c(n4)NC(=O)CO5)CC3)c2c1 (stereo not given) | 100% (active) | 22% | -1 | 102% (active) | inactive | inactive | inactive | inactive
13 | COc1ccc(Cl)cc1NC(=O)C(C)N1CCN(S(=O)(=O)c2ccccc2F)CC1 (stereo not given) | 66% (active) | 5% | 4 | 93% (active) | inactive | inactive | inactive | inactive
14 | O=C(Nc1ccc(F)c(Cl)c1)c1cc([N+](=O)[O-])cc2cn[nH]c12 | 67% (active) | 32% | -4 | 100% (active) | inactive | inactive | inactive | inactive
15 | CCCCNC(=O)[C@H](CC1CCCCC1)NC(=O)c1ccc(O)c(-c2ccc(Cl)c(Cl)c2)c1 | 99% (active) | -9% | -1 | 98% (active) | inactive | inactive | inactive | inactive
16 | CS(=O)(=O)c1ccccc1CNC(=O)c1ccc(-c2cccc(-c3nc4ccc(C(F)(F)F)cc4[nH]3)c2)cc1 | 4% | 36% | 4 | 91% (active) | inactive | inactive | inactive | inactive
17 | Oc1ccc(CNCCCCCCNCCc2ccc(Cl)cc2)cc1O | 7% | 2% | 2 | 94% (active) | inactive | inactive | inactive | inactive
18 | CC(C)(C)N1CCC(N(Cc2ccc(-c3ccc(C(F)(F)F)cc3)cc2)C(=O)Cn2c(CCc3cccc(F)c3F)cc(=O)c3cccnc32)CC1 | 63% (active) | 100% (active) | -1 | 102% (active) | inactive | inactive | inactive | inactive
19 | Cc1ccccc1C1CCN(C2CCC(NC(=O)/C=C/c3ccccc3C(F)(F)F)CC2)CC1 (stereo not given) | 6% | 63% (active) | -1 | 83% (active) | inactive | inactive | inactive | inactive
20 | CCCC1N=C(N)N=C(N)N1c1ccc(OC)cc1 (stereo not given) | 4% | -2% | -3 | 96% (active) | inactive | inactive | inactive | inactive

Row | Compound | growth inhibition [1] | inhibition [2] | inhibition [3] [%] | growth inhibition [4] | outcome [5] | outcome [6] | outcome [7] | outcome [8]
21 | Cc1cc(N[C@@H](CC(C)C)C(=O)NCCOc2ccccc2)nc(NCC2CCCCC2)n1 | 53% (active) | 24% | -1 | 97% (active) | inactive | inactive | inactive | inactive
22 | CCCC(C)n1ccc2c3c(N)nc(N)nc3ccc21 (stereo not given) | 91% (active) | 70% (active) | -2 | 94% (active) | inactive | inactive | inactive | inactive
23 | Cc1nc(N)nc(N)c1-c1ccc(Br)c([N+](=O)[O-])c1 | 2% | 64% (active) | 2 | 95% (active) | inactive | inactive | inactive | inactive
24 | O=C(NCCNc1ccnc(Nc2ccc(F)cc2)n1)Nc1ccc2c(c1)OCO2 | 3% | 15% | 0 | 97% (active) | inactive | inactive | inactive | inactive
25 | COc1ccc2[nH]c(C(=O)Nc3cccc(-c4ccc(CN(C)C)cc4)c3)cc2c1 | 34% | 23% | 3 | 100% (active) | inactive | inactive | inactive | inactive
26 | O=C(Nc1cccc(CN2CCCN(Cc3ccc(O)cc3)CC2)c1)c1cccc(F)c1 | 4% | 22% | -2 | 92% (active) | inactive | inactive | inactive | inactive
27 | CCCC(C)N(Cc1ccc(C(C)(C)C)cc1)C(=O)c1ccc(OC)cc1 (stereo not given) | 98% (active) | 7% | -2 | 100% (active) | inactive | inactive | inactive | inactive
28 | CS(=O)(=O)c1ccc(CCNCc2ccc(-c3ccc(CN(C(=O)C4CC(=O)c5ccccc54)C4CCN(Cc5ccccc5)CC4)cc3)nc2)cc1 (stereo not given) | 49% | 9% | 9 | 100% (active) | inactive | inactive | inactive | inactive
29 | CCCCCN1CCCN(Cc2cccc(NC(=O)c3cc4ccccc4s3)c2)CC1 | 30% | 29% | 6 | 99% (active) | inactive | inactive | inactive | inactive
30 | Cc1cc(NCC(C)C)c2[nH]nc(-c3ccccc3)c2n1 | 30% | 9% | 2 | 99% (active) | inactive | inactive | inactive | inactive
31 | COc1ccc(CCc2ccc(-c3c(C)[nH]c(C)c(Cl)c3=O)cc2)cc1 | 97% (active) | -3% | 3 | 98% (active) | inactive | inactive | inactive | inactive
32 | CC1(C)N=C(N)N=C(N)N1OCCCOc1c(Cl)cc(Cl)cc1Cl | 97% (active) | 65% (active) | -2 | 94% (active) | inactive | inactive | inactive | inactive
33 | CCN1CCN(c2cc(C)c3cc(NC(=O)c4cc(OC)cc(OC)c4)ccc3n2)CC1 | 90% (active) | 0% | 4 | 102% (active) | inactive | inactive | inactive | inactive
34 | COc1ccc(-c2ncnc(C(F)(F)F)c2-c2ccc(Cl)cc2)c(O)c1 | 22% | 1% | -4 | 100% (active) | inactive | inactive | inactive | inactive
35 | COc1ccccc1N1CCN(c2cccc3c2nc(-c2cncc(C#N)c2)n3CCNCc2ccccc2)CC1 | 81% (active) | -8% | 3 | 101% (active) | inactive | inactive | inactive | inactive
36 | Cc1ccc(-c2nc(NC(=O)Nc3ccc(C(F)(F)F)cc3)sc2C)cc1Cl | 86% (active) | 29% | -5 | 99% (active) | inactive | inactive | inactive | inactive
37 | CNCc1ccc2nc(-c3coc(Cc4cc(Cl)ccc4OCC(C)C)n3)[nH]c2c1 | 95% (active) | 34% | 2 | 101% (active) | inactive | inactive | inactive | inactive
38 | Cc1cc(NCCc2ccc(O)cc2)nc(NCC(c2ccccc2)c2ccccc2)n1 | 77% (active) | 22% | 1 | 102% (active) | inactive | inactive | inactive | inactive
39 | COc1cc(C(=O)N2CCOC(CCN3CC[C@@H]4c5ccccc5C[C@@H]43)(c3ccc(Cl)c(Cl)c3)C2)cc(OC)c1OC (stereo not given in full) | 82% (active) | 32% | 1 | 88% (active) | inactive | inactive | inactive | inactive
40 | CN1CCN(c2ccnc3ccc(NC(=O)Nc4ccc5c(c4)CCCC5=O)cc23)CC1 | 90% (active) | 8% | 4 | 101% (active) | inactive | inactive | inactive | inactive
